In publication PMC7862700, “An all-to-all approach to the identification of sequence-specific readers for epigenetic DNA modifications on cytosine”:

Assays:
Experiment in all cases: DAPPL (digital affinity profiling via proximity ligation, sequencing); 10 mM Tris-HCl pH 7.5, 50 mM NaCl, 1 mM DTT, 4% glycerol, room temperature, 30 min; GST-TFs on glutathione beads, 16-mer random dsDNA library, 0.1% formaldehyde crosslink after washing; high values mean tight binding
FEV = molecular target: T1, FEV (Homo sapiens, UniProt Q99581 1-238); conditions: protein: recombinant; tags: N-terminal GST; dsDNA, one strand shown
T1 sequence: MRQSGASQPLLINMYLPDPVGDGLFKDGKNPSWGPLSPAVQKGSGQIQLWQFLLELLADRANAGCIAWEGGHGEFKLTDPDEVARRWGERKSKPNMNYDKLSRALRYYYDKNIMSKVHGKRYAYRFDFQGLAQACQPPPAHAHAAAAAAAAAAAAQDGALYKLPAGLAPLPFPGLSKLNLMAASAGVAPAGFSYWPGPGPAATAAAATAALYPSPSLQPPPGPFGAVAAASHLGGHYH
How it was run: (§1)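 In yeast, human transcription factors were expressed with a GST fusion, then pulled down on glutathione beads and given DNA barcodes. Pooled with a tag-only sample, they were exposed to 200 nmole of a 16-mer random double-stranded DNA library (Tris/NaCl/DTT/glycerol buffer, room temperature, 30 min), washed, crosslinked with 0.1% formaldehyde, proximity-ligated using BsaI/T4 ligase for 1 h at 37 °C, PCR-amplified and read on an Illumina NextSeq500. Each hexamer's frequency of reads for a factor, divided by the matching frequency for the tag-only sample, gives the binding signal.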

ETV5 = ETV5 (Homo sapiens, UniProt P41161 1-510); conditions: protein: recombinant; tags: N-terminal GST; dsDNA, one strand shown
How it was run: as §1

HSF1 = HSF1 (Homo sapiens, UniProt Q00613 1-529); conditions: protein: recombinant; tags: N-terminal GST; chain copies: 3; dsDNA, one strand shown
How it was run: as §1

SPIC = molecular target: T2, SPIC (Homo sapiens, UniProt Q8N5J4 1-248); conditions: protein: recombinant; tags: N-terminal GST; dsDNA, one strand shown
T2 sequence: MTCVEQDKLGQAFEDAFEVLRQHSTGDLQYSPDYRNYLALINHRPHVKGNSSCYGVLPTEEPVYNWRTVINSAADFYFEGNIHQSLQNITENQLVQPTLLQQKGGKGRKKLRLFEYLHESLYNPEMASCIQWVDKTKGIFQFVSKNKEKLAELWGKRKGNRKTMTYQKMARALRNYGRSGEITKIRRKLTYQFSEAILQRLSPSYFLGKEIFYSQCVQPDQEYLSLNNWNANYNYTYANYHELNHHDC
How it was run: as §1

ELF4 = ELF4 (Homo sapiens, UniProt Q99607 1-663); conditions: protein: recombinant; tags: N-terminal GST; dsDNA, one strand shown
How it was run: as §1

ELK4 = molecular target: T3, ELK4 (Homo sapiens, UniProt P28324-2 1-405); conditions: protein: recombinant; tags: N-terminal GST; dsDNA, one strand shown
T3 sequence: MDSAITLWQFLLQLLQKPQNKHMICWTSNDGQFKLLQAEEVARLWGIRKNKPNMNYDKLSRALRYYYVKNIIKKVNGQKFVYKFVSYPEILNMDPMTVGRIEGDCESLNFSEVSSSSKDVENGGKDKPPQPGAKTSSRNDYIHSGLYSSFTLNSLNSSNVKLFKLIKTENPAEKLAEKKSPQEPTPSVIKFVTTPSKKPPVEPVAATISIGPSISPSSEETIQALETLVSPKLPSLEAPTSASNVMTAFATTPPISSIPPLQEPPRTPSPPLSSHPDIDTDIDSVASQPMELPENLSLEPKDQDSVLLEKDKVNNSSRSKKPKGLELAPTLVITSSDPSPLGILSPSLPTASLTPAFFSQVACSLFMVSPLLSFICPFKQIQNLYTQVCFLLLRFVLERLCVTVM
How it was run: as §1

ETV2 = molecular target: T4, ETV2 (Homo sapiens, UniProt O00321 1-342); conditions: protein: recombinant; tags: N-terminal GST; dsDNA, one strand shown
T4 sequence: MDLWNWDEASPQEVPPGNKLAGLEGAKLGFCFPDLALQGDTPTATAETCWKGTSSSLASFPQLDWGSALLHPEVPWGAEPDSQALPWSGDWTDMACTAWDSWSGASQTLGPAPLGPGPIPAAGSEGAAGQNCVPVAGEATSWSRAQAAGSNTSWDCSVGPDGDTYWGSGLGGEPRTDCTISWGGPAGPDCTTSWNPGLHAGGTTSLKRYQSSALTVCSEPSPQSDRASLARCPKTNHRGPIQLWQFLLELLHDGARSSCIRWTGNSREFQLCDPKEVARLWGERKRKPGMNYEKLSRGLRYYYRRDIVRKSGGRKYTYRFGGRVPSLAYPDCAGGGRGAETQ
How it was run: as §1

ELF3 = molecular target: T5, ELF3 (Homo sapiens, UniProt P78545 1-371); conditions: protein: recombinant; tags: N-terminal GST; dsDNA, one strand shown
T5 sequence: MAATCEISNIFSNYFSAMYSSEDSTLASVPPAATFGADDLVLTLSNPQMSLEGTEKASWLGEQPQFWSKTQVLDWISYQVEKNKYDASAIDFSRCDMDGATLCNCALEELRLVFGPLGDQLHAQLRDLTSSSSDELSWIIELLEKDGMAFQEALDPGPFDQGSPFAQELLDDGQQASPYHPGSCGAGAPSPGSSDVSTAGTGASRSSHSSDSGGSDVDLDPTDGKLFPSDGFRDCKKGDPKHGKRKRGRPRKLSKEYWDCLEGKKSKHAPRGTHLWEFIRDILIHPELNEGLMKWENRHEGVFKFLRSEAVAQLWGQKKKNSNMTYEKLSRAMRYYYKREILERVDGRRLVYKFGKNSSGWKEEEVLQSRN
How it was run: as §1

CRX = CRX (Homo sapiens, UniProt O43186 1-299); conditions: protein: recombinant; tags: N-terminal GST; dsDNA, one strand shown
How it was run: as §1

ETV1 = ETV1 (Homo sapiens, UniProt P50549 1-477); conditions: protein: recombinant; tags: N-terminal GST; dsDNA, one strand shown
How it was run: as §1

ERF = molecular target: T6, ERF (Homo sapiens, UniProt P50548 1-548); conditions: protein: recombinant; tags: N-terminal GST; dsDNA, one strand shown
T6 sequence: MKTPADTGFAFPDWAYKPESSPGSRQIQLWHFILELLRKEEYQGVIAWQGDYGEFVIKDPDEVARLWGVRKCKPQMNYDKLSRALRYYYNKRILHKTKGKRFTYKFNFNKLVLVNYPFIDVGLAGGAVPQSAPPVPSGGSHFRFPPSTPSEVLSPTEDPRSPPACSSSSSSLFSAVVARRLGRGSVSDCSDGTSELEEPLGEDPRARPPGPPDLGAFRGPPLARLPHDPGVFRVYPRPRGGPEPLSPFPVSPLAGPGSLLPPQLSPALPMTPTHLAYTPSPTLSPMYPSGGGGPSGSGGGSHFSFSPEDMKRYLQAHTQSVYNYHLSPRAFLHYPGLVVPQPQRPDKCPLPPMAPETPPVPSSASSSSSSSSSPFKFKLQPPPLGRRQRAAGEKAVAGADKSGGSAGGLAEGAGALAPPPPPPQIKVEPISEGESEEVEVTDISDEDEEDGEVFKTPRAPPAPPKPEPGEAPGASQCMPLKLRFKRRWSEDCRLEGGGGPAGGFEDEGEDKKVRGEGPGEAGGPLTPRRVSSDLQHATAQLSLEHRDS
How it was run: as §1

ETV3L = molecular target: T7, ETV3L (Homo sapiens, UniProt Q6ZN32 1-361); conditions: protein: recombinant; tags: N-terminal GST; dsDNA, one strand shown
T7 sequence: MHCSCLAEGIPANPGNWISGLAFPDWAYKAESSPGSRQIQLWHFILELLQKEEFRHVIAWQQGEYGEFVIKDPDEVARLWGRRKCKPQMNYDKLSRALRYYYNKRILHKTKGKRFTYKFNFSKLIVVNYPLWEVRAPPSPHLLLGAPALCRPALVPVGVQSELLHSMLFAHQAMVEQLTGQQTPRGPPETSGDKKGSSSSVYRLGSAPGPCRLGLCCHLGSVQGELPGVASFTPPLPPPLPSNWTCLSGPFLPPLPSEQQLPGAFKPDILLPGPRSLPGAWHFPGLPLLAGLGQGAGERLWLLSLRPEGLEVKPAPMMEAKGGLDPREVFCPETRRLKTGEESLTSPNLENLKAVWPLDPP
How it was run: as §1

ETS2 = molecular target: T8, ETS2 (Homo sapiens, UniProt P15036 1-469); conditions: protein: recombinant; tags: N-terminal GST; dsDNA, one strand shown
T8 sequence: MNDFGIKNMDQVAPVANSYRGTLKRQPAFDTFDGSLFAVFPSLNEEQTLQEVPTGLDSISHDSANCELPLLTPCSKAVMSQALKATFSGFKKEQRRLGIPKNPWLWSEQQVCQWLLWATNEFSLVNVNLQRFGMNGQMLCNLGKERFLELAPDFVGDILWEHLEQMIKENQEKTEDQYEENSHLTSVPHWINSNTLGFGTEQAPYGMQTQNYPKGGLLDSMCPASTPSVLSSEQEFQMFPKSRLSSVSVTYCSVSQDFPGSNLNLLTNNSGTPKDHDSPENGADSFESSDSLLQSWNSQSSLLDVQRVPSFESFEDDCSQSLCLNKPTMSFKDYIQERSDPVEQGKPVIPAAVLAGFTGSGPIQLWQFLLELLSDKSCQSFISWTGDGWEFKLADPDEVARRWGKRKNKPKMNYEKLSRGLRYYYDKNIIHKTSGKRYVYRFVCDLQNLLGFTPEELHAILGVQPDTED
How it was run: as §1

SPDEF = molecular target: T9, SPDEF (Homo sapiens, UniProt O95238 1-335); conditions: protein: recombinant; tags: N-terminal GST; dsDNA, one strand shown
T9 sequence: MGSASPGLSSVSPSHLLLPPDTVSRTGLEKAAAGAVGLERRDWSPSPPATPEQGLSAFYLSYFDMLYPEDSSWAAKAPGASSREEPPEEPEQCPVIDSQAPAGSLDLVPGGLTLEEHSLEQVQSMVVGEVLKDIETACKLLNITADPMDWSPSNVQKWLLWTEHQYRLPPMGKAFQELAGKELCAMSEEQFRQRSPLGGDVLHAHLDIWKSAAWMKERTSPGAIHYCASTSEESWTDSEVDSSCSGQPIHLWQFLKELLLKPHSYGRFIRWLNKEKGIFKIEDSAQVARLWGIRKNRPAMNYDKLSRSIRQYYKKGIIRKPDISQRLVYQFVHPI
How it was run: as §1

ETV7 = molecular target: T10, ETV7 (Homo sapiens, UniProt Q9Y603 1-341); conditions: protein: recombinant; tags: N-terminal GST; dsDNA, one strand shown
T10 sequence: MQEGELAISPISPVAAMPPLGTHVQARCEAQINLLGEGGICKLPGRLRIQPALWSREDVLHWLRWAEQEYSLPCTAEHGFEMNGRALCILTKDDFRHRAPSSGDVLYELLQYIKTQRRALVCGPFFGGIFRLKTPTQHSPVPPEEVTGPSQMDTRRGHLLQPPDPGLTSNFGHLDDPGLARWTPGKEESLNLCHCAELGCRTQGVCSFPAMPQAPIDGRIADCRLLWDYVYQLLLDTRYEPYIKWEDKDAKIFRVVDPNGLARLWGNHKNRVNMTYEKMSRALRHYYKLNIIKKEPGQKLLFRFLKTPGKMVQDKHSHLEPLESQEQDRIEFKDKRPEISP
How it was run: as §1

ELF5 = molecular target: T11, ELF5 (Homo sapiens, UniProt Q9UKW6-2 1-255); conditions: protein: recombinant; tags: N-terminal GST; dsDNA, one strand shown
T11 sequence: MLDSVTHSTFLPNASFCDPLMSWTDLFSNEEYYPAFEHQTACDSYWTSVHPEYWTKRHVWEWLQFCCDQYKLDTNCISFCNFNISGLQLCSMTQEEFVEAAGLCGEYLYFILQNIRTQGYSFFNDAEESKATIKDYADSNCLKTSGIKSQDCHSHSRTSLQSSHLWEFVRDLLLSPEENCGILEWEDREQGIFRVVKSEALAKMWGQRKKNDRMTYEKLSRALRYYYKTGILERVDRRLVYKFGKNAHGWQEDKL
How it was run: as §1

ETV3 = molecular target: T12, ETV3 (Homo sapiens, UniProt P41162-2 1-143); conditions: protein: recombinant; tags: N-terminal GST; dsDNA, one strand shown
T12 sequence: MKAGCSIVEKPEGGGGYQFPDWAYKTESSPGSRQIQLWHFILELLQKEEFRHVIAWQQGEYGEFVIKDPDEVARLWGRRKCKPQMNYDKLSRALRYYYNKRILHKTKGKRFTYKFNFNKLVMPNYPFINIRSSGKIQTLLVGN
How it was run: as §1

ETV6 = ETV6 (Homo sapiens, UniProt P41212 1-452); conditions: protein: recombinant; tags: N-terminal GST; dsDNA, one strand shown
How it was run: as §1

ETV1, sequence (P50549 whole entry): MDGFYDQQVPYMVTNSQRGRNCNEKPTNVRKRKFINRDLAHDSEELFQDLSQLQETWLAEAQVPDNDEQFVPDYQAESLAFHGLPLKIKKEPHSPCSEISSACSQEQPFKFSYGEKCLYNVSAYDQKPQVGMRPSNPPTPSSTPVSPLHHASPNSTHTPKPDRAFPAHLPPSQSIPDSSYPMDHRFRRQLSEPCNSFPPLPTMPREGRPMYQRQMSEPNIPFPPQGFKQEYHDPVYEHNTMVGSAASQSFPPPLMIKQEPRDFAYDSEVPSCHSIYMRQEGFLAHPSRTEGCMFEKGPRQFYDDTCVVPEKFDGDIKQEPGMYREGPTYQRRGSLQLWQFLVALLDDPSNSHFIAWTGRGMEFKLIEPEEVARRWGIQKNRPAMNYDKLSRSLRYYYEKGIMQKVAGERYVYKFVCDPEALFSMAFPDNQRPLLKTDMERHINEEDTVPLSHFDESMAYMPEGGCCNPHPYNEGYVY
ELF4, sequence (Q99607 whole entry): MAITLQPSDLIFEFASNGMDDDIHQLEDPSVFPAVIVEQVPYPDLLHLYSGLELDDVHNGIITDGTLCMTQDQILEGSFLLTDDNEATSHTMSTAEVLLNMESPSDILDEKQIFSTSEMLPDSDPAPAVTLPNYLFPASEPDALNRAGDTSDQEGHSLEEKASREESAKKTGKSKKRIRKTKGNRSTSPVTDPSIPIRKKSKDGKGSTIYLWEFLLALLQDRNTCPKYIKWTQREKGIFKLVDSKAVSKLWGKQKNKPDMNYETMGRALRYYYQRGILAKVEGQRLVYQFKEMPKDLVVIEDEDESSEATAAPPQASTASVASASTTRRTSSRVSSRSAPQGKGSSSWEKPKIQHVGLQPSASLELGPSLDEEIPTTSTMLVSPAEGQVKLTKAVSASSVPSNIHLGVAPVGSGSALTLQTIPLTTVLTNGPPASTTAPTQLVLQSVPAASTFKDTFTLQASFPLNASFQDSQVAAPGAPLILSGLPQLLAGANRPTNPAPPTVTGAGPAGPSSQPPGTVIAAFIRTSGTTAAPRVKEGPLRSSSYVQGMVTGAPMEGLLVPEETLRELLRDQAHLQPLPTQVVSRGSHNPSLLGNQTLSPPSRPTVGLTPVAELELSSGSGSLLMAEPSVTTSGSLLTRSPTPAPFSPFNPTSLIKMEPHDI
CRX, sequence (O43186 whole entry): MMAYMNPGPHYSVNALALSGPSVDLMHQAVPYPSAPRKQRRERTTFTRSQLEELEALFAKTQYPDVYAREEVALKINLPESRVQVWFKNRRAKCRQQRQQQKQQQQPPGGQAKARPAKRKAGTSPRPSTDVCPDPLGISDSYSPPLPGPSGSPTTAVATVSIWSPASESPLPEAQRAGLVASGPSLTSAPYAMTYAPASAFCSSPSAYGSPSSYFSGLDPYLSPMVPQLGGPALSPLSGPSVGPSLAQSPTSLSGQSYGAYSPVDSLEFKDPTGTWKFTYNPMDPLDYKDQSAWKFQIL
ETV5, sequence (P41161 whole entry): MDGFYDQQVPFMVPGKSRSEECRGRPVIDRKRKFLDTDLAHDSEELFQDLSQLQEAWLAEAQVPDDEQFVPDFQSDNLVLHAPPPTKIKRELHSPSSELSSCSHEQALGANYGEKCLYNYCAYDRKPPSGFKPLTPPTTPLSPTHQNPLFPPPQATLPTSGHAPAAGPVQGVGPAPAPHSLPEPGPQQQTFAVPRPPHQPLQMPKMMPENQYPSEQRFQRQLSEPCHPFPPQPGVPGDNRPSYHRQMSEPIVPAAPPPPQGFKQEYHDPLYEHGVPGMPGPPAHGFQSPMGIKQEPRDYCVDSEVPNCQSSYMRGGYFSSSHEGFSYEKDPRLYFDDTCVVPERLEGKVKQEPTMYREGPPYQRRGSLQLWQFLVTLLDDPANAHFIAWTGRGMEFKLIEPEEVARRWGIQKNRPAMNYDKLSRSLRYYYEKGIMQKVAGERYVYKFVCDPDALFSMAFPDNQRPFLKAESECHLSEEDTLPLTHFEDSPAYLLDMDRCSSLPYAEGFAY
ETV6, sequence (P41212 whole entry): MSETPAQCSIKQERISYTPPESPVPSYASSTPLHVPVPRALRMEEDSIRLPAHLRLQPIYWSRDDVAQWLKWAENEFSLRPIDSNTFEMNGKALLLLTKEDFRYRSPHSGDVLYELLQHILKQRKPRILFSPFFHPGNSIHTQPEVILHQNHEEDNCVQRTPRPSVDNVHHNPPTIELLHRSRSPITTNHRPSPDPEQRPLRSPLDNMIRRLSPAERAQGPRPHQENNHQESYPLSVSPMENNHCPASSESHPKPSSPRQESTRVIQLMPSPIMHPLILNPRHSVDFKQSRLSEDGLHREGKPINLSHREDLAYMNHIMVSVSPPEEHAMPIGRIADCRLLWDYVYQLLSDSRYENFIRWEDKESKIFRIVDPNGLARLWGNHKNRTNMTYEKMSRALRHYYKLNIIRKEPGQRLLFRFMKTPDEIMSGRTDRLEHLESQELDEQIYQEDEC
HSF1, sequence (Q00613 whole entry): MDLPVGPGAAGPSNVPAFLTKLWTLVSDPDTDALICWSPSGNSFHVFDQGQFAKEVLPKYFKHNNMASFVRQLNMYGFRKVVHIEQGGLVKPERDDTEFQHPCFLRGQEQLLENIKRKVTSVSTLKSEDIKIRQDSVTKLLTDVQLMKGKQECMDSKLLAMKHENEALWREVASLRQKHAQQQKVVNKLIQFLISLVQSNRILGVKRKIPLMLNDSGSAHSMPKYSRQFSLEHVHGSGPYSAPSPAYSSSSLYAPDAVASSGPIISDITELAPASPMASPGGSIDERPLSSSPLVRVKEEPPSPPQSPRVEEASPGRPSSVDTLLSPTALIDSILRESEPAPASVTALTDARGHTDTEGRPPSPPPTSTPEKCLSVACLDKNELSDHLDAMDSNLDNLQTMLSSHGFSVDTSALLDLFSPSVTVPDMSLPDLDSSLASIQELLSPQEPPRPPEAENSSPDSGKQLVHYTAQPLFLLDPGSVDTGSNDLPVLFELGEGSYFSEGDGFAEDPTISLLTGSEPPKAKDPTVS

**Q.** Which results are given for AAAATG?
**A.** binding signal (FEV): 1.16 fold enrichment (6-mer frequency, TF over GST control); binding signal (ETV5): 1.23 fold enrichment (6-mer frequency, TF over GST control); binding signal (HSF1): 1.15 fold enrichment (6-mer frequency, TF over GST control); binding signal (SPIC): 1.32 fold enrichment (6-mer frequency, TF over GST control); binding signal (ELF4): 1.26 fold enrichment (6-mer frequency, TF over GST control); binding signal (ELK4): 1.27 fold enrichment (6-mer frequency, TF over GST control); binding signal (ETV2): 1.31 fold enrichment (6-mer frequency, TF over GST control); binding signal (ELF3): 1.32 fold enrichment (6-mer frequency, TF over GST control); binding signal (CRX): 1.1 fold enrichment (6-mer frequency, TF over GST control); binding signal (ETV1): 1.2 fold enrichment (6-mer frequency, TF over GST control); binding signal (ERF): 1.21 fold enrichment (6-mer frequency, TF over GST control); binding signal (ETV3L): 1.24 fold enrichment (6-mer frequency, TF over GST control); binding signal (ETS2): 1.21 fold enrichment (6-mer frequency, TF over GST control); binding signal (SPDEF): 1.08 fold enrichment (6-mer frequency, TF over GST control); binding signal (ETV7): 1.28 fold enrichment (6-mer frequency, TF over GST control); binding signal (ELF5): 1.24 fold enrichment (6-mer frequency, TF over GST control); binding signal (ETV3): 1.2 fold enrichment (6-mer frequency, TF over GST control); binding signal (ETV6): 1.24 fold enrichment (6-mer frequency, TF over GST control)
